Test results taken from the supplement of paper PMC6992640.
± gives the standard deviation of the averaged measurements.

Experiments:
Assay in all cases: cell viability (% of vehicle); higher = less cytotoxic
Settings in all cases: 10 µM; 72 h
HCI01 = system: HCI01 (cells of a triple-negative basal-like breast cancer xenograft)
HCI03 = system: HCI03 (cells of an ER-positive luminal breast cancer xenograft)
HCI09 = system: HCI09 (cells of a triple-negative luminal androgen receptor type breast cancer xenograft)
HCI11 = system: HCI11 (cells of an ER-positive luminal breast cancer xenograft)
HCI13 = system: HCI13 (cells of an ER-positive luminal breast cancer xenograft)
HCI16 = system: HCI16 (cells of a triple-negative basal-like breast cancer xenograft)
UCD52 = system: UCD52 (cells of a triple-negative basal-like breast cancer xenograft)
WHIM2 = system: WHIM2 (cells of a triple-negative basal-like breast cancer xenograft)
WHIM30 = system: WHIM30 (cells of a triple-negative basal-like breast cancer xenograft)
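Also: PDX cells carrying CMV promoter-driven luciferase, viability read as total photon flux per second by IVIS imaging following D-luciferin, vehicle control 0.1% DMSO.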

SMILES | cell viability (HCI01) | cell viability (HCI03) | cell viability (HCI09) | cell viability (HCI11) | cell viability (HCI13) | cell viability (HCI16) | cell viability (UCD52) | cell viability (WHIM2) | cell viability (WHIM30)
COc1cc(CNC(=O)CCCCC=CC(C)C)ccc1O [Capsaicin] | 105 ± 8.6 | 120 | 75.8 ± 1.6 | 90.6 | 101 ± 17 | 82.4 | 78.3 ± 5.6 | 90.1 ± 21 | 108 ± 12
Oc1ccc(C2CNCCc3c2cc(O)c(O)c3Cl)cc1 (configuration not stated) [Fenoldopam] | 125 ± 16 | 101 | 107 ± 8.1 | 101 | 90.4 ± 2.4 | 124 | 110.5 ± 0.48 | 96.8 ± 13 | 126 ± 9.5
Nc1ccc(C(=O)[O-])c(O)c1.O.O.[Na+] [Sodium 4-Aminosalicylate] | 138 ± 21 | 157 | 108 ± 20 | 95.3 | 96.8 ± 13 | 143 | 77.7 ± 16 | 87.9 ± 20 | 92.3 ± 1.1
CC(=O)O[C@H]1C[C@@]2(C)[C@@H](C[C@@H](O)[C@H]3[C@@]4(C)CC[C@@H](O)[C@@H](C)[C@@H]4CC[C@@]32C)/C1=C(\CCC=C(C)C)C(=O)[O-].[Na+] [Fusidic Acid (sodium salt)] | 97.1 ± 30 | 116 | 112 ± 21 | 81.6 | 129 ± 2.5 | 121 | 111 ± 3.2 | 88.3 ± 15 | 149 ± 19
CCCC1CC(C(=O)NC(C(C)Cl)C2OC(SC)C(O)C(O)C2O)N(C)C1.Cl (configuration not stated) [Clindamycin HCl] | 101 ± 7.5 | 122 | 99.45 ± 0.17 | 104 | 88.2 ± 19 | 142 | 117 ± 2.3 | 106 ± 33 | 122 ± 2.6
CN(C)CCCN1c2ccccc2CCc2ccc(Cl)cc21.Cl [Clomipramine HCl] | 102 ± 22 | 108 | 74.2 ± 2.6 | 69.7 | 88.4 ± 10 | 88.4 | 61.1 ± 1.7 | 58 ± 1.1 | 94.4 ± 13
Nc1nc(=O)c2ncn(COC(CO)CO)c2[nH]1 [Ganciclovir] | 63.1 ± 33 | 124 | 94.8 ± 2 | 97.9 | 112 ± 17 | 126 | 87.3 ± 5.8 | 93.5 ± 46 | 142.4 ± 1.3
Cc1c(-c2cnccn2)ssc1=S [Oltipraz] | 89.2 ± 5.2 | 113 | 88.5 ± 4 | 66.1 | 89.8 ± 8.7 | 104 | 94.8 ± 9.3 | 91 ± 14 | 72.8 ± 2.9
Cc1cc(C)cc(OCC2CNC(=O)O2)c1 (configuration not stated) [Metaxalone] | 100 ± 16 | 155 | 108.2 ± 0.2 | 100 | 120 ± 9.4 | 137 | 105 ± 6.4 | 111 ± 4.7 | 102 ± 3
COC(=O)Nc1nc2ccc(S(=O)c3ccccc3)cc2[nH]1 (configuration not stated) [Oxfendazole] | 102 ± 25 | 132 | 113 ± 1.8 | 93.1 | 179 ± 34 | 147 | 95.3 ± 8 | 87 ± 7.4 | 139 ± 8.4
Cn1cc[nH]c1=S [Methimazole] | 143 ± 11 | 119 | 130 ± 23 | 112 | 82 ± 21 | 126 | 100.1 ± 0.29 | 107 ± 2.4 | 139 ± 3.8
CCn1cc(C(=O)O)c(=O)c2ccc(C)nc21 [Nalidixic acid] | 86 ± 19 | 114 | 96.6 ± 10 | 92.1 | 113 ± 3 | 103 | 79 ± 6.3 | 87.7 ± 7.2 | 112 ± 12
Cl.c1ccc2c(c1)CCCC2C1=NCCN1 (configuration not stated) [Tetrahydrozoline HCl] | 114 ± 3.1 | 116 | 97.1 ± 17 | 106 | 86.8 ± 1.9 | 108 | 89.5 ± 2 | 101 ± 21 | 115 ± 2.9
O=C(O)c1cc(-c2ccccc2)nc2ccccc12 [Cinchophen] | 157 ± 2.4 | 125 | 104 ± 7.1 | 107 | 111 ± 1.3 | 124 | 120 ± 4.4 | 138 ± 6.4 | 139 ± 28
CC(C)C(N)C(=O)OCC(CO)OCn1cnc2c(=O)nc(N)[nH]c21.Cl (configuration not stated) [Valganciclovir HCl] | 96.1 ± 5.7 | 104 | 90 ± 24 | 90.6 | 55.1 ± 2 | 111 | 120 ± 38 | 111 ± 28 | 138 ± 13
C=CC[C@@H]1/C=C(\C)C[C@H](C)C[C@H](OC)[C@H]2O[C@@](O)(C(=O)C(=O)N3CCCC[C@H]3C(=O)O[C@H](/C(C)=C/[C@@H]3CC[C@@H](O)[C@H](OC)C3)[C@H](C)[C@@H](O)CC1=O)[C@H](C)C[C@@H]2OC [Tacrolimus (FK506)] | 55.9 ± 45 | 112 | 50.6 ± 16 | 85.4 | 99.2 ± 6.4 | 92 | 83.4 ± 4.2 | 85.9 ± 20 | 166 ± 19
O=C(CCCN1CC=C(n2c(=O)[nH]c3ccccc32)CC1)c1ccc(F)cc1 [Droperidol] | 108 ± 23 | 106 | 84.4 ± 9.8 | 97.5 | 113 ± 20 | 107 | 93.1 ± 5.3 | 96.6 ± 20 | 100 ± 2.3
Cl.N=C(N)N [Guanidine HCl] | 77.2 ± 10 | 96.3 | 96.5 ± 9.5 | 85.6 | 125 ± 4.1 | 126 | 79.1 ± 8.1 | 97.7 ± 5.6 | 135 ± 2.3
